Screens from PubChem.
An excerpt weighted towards active compounds, which were near 3.6% of everything screened.
Anthrax LF prot: anthrax lethal factor protease inhibition; actives 0.12% (n = 360,000); AID 588501; inhibition, % at 10 µM; multiplex microsphere protease cleavage assay, LF; further: plate controls were buffer without enzyme for full effect and enzyme alone for no effect
Target sequence (P15917 whole entry, looked up): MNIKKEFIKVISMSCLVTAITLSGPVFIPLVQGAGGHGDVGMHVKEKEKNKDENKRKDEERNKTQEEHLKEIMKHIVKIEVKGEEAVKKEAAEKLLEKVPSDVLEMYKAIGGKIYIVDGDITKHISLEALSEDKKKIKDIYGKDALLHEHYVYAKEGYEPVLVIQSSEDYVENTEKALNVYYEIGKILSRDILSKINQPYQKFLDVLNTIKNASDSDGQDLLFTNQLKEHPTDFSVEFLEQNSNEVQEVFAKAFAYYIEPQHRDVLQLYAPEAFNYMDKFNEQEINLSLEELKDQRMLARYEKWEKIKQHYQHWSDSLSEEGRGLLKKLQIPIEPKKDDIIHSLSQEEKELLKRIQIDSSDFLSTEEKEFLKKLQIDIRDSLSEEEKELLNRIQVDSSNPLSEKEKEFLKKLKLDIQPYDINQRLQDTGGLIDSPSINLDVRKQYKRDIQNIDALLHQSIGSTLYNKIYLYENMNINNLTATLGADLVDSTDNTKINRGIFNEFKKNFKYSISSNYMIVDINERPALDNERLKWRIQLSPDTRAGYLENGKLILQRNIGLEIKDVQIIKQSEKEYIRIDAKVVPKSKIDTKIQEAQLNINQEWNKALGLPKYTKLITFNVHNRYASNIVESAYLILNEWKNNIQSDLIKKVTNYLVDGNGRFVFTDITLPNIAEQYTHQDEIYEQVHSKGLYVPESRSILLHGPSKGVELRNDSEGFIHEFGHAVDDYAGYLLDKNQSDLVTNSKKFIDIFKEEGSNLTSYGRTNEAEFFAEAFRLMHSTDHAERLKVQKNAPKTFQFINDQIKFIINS
BoNT A protease: BoNT A light chain protease inhibition; multiplex microsphere protease substrate cleavage, flow cytometry; inhibition, % at 10 µM; actives 0.17% (n = 360,000); AID 588499; further: plate controls were buffer without enzyme for full effect and enzyme alone for no effect
Bead autofluor: flagged as autofluorescent in microsphere protease counterscreen; compound autofluorescence counterscreen, microsphere flow cytometry; active compounds read high; fluorescence intensity (concentration not given with the values); actives 3.1% (n = 360,000); in the data active means fluorescence intensity above about 16000; inconclusive means no clear call, values can overlap the other calls
BoNT F protease: blocks Botulinum neurotoxin F light chain protease; Multiplex microsphere protease cleavage assay, flow cytometry; inhibition, % at 10 µM; actives 0.22% (n = 360,000); in the data active means inhibition above about 35%, passing the limit was not always enough; inconclusive means no clear call, values can overlap the other calls; further: plate controls were buffer without enzyme for full effect and enzyme alone for no effect
SARS 3CLpro inh: SARS-CoV 3CLpro protease inhibition; actives 0.14% (n = 290,000); inhibition, % at 6 µM; recombinant SARS-CoV 3CLpro, quenched FRET peptide cleavage; P0C6X7; AID 1706; in the data active means inhibition above about 12%
BJeLR viability: kills HRASV12-expressing BJeLR cells. inhibition, % (concentration not given with the values). BJeLR (HRASV12) viability, CellTiter-Glo ATP luminescence, 48 h. actives 0.17% (n = 300,000); in the data active means inhibition above about 50%; inconclusive means no clear call, values can overlap the other calls
Active calls of the source: *. Unless noted, no stated cut-off is given here; in the data, active means inhibition above about 30%; inconclusive means no clear call, values can overlap the other calls; inactive means below that.

What do the screens show for `COc1ccc(C(=O)Nn2cnnc2)c(OC)c1`?
Anthrax LF prot: 0.2; BoNT A protease: 1.0; Bead autofluor: 21828*; BoNT F protease: 0.1; SARS 3CLpro inh: 5.4; BJeLR viability: -6.5

What do the screens show for `OC1(c2ccc(Br)cc2)CCNCC1`?
Anthrax LF prot: 0.3; BoNT A protease: 0.2; Bead autofluor: 11516; BoNT F protease: 1.6; SARS 3CLpro inh: -1.8; BJeLR viability: 10.0

What do the screens show for `COc1ccc([C@H]2/C=C\CN(S(=O)(=O)c3ccc4ccccc4c3)[C@@H](C)C(=O)N2Cc2ccc(F)cc2)cc1`?
Anthrax LF prot: 0.9; BoNT A protease: -0.1; Bead autofluor: 4544; BoNT F protease: -2.5; BJeLR viability: 3.4

Results for O=C(NCc1ccco1)C1(c2ccc(Br)cc2)CCCC1 ?
Anthrax LF prot: -4.9; BoNT A protease: -0.2; Bead autofluor: 7593; BoNT F protease: -0.4; SARS 3CLpro inh: 11.6; BJeLR viability: 0.8

How did CCN(CC)C1=CC2=CC(=C(C#N)C#N)CCC2CC1 (stereo not given) do in these assays?
Anthrax LF prot: 24.1; BoNT A protease: -7.6; Bead autofluor: 39639*; BoNT F protease: 61.8*; SARS 3CLpro inh: -44.7

How did O=C(CN1C(=O)NC2(CCCC2)C1=O)OCc1cc(=O)n2cc(Br)ccc2n1 do in these assays?
Anthrax LF prot: -1.8; BoNT A protease: 0.4; Bead autofluor: 5771; BoNT F protease: 5.6; SARS 3CLpro inh: -1.6; BJeLR viability: 5.8

Results for Cc1cc(C)cc(NC(=O)CN2CCN(c3ccccn3)CC2)c1 ?
Anthrax LF prot: 0.1; BoNT A protease: 0.3; Bead autofluor: 2709; BoNT F protease: -0.9; SARS 3CLpro inh: 3.7; BJeLR viability: 0.5

What do the screens show for `CC1CN(C(=O)c2ccccc2OCc2ccc(Cl)cc2Cl)CC(C)O1` (stereo not given)?
Anthrax LF prot: 0.6; BoNT A protease: 0.3; Bead autofluor: 3802; BoNT F protease: 13.3

How did CCOC(=O)CSc1nc2ccc(NC(=O)CSc3nnnn3Cc3ccccc3)cc2s1 do in these assays?
Anthrax LF prot: -3.7; BoNT A protease: -1.5; Bead autofluor: 20885*; BoNT F protease: -2.7; SARS 3CLpro inh: 5.3; BJeLR viability: 2.0

What do the screens show for `CCCNC(=O)CSc1nc(-c2cccs2)cc(C(F)(F)F)n1`?
Anthrax LF prot: -1.9; BoNT A protease: 1.1; Bead autofluor: 2647; BoNT F protease: 6.6; SARS 3CLpro inh: 1.1; BJeLR viability: -3.3

Results for CNc1ncnc2c1ncn2[C@H]1CN(Cc2ccc(-c3ccccc3)cc2)C[C@@H](CO)O1 ?
Anthrax LF prot: 0.1; BoNT A protease: -0.5; Bead autofluor: 3587; BoNT F protease: -2.7

What do the screens show for `CC1(NC(=O)Cc2csc(-c3cccc(Cl)c3)n2)CCS(=O)(=O)C1` (stereo not given)?
Anthrax LF prot: -1.4; BoNT A protease: -3.4; Bead autofluor: 6196; BoNT F protease: -15.5

What do the screens show for `CS(=O)(=O)N1CCN(c2ccccc2NC(=O)c2cc(Br)ccc2Cl)CC1`?
Anthrax LF prot: -6.1; BoNT A protease: 0.0; Bead autofluor: 4695; BoNT F protease: -1.7; SARS 3CLpro inh: 0.9; BJeLR viability: -4.8

Results for COc1ccc(CN(Cc2cc3cccc(C)c3n3nnnc23)C(=O)N2CCOCC2)cc1 ?
Anthrax LF prot: -6.3; BoNT A protease: 0.1; Bead autofluor: 4358; BoNT F protease: -5.7; SARS 3CLpro inh: -2.1; BJeLR viability: 27.2

What do the screens show for `Clc1ccc(Oc2cnc3ccccc3n2)cc1`?
Anthrax LF prot: -2.7; BoNT A protease: -2.2; Bead autofluor: 24944*; BoNT F protease: -3.8; SARS 3CLpro inh: -4.6; BJeLR viability: 0.9

How did O=C1CSc2ccc(C(=O)NCCc3ccc(Cl)cc3Cl)cc2N1 do in these assays?
Anthrax LF prot: -4.0; BoNT A protease: -0.1; Bead autofluor: 4043; BoNT F protease: -13.6

What do the screens show for `Cn1c(CC(=O)Nc2ccc(Cl)c(Cl)c2)nnc1SCC(=O)NCc1ccccc1`?
Anthrax LF prot: 0.5; BoNT A protease: -0.5; Bead autofluor: 3274; BoNT F protease: 4.5; SARS 3CLpro inh: 0.5; BJeLR viability: -5.7

What do the screens show for `CCOc1cc(NC(=O)c2ccco2)c(OCC)cc1NC(=O)Cc1ccc(OC)c(OC)c1`?
Anthrax LF prot: -10.2; BoNT A protease: 2.7; Bead autofluor: 20919*; BoNT F protease: 5.1; SARS 3CLpro inh: -3.1; BJeLR viability: -1.9

How did Cn1c(CCNC(=O)c2cccs2)nnc1SCC(=O)N1CCN(c2ccccc2)CC1 do in these assays?
Anthrax LF prot: 0.5; BoNT A protease: inconclusive; Bead autofluor: 23569*; BoNT F protease: 1.4; SARS 3CLpro inh: -2.0; BJeLR viability: -4.0

Results for CC1CCC(NC(=O)c2cc(S(=O)(=O)N(C)C)ccc2N2CCCC2)CC1 (stereo not given) ?
Anthrax LF prot: 5.6; BoNT A protease: 6.1; Bead autofluor: 4379; BoNT F protease: 19.9; BJeLR viability: -3.2

What do the screens show for `COc1cc2c(cc1NC(=O)CSc1ccc(Cl)cc1)oc1ccccc12`?
Anthrax LF prot: -0.7; BoNT A protease: -0.5; Bead autofluor: 2580; BoNT F protease: -2.6; SARS 3CLpro inh: 0.5; BJeLR viability: -3.9

Results for O=C(c1cccc(F)c1)N1CCN(S(=O)(=O)c2ccc(C(F)(F)F)cc2)CC1 ?
Anthrax LF prot: 0.2; BoNT A protease: inconclusive; Bead autofluor: 22916*; BoNT F protease: 2.2; SARS 3CLpro inh: -1.8; BJeLR viability: 3.1

What do the screens show for `O=C1CCC(C(=O)OCc2c(Cl)cccc2Cl)N1` (stereo not given)?
Anthrax LF prot: -1.2; BoNT A protease: 0.5; Bead autofluor: 20438*; BoNT F protease: 1.4; SARS 3CLpro inh: -4.2; BJeLR viability: -15.6

How did CSc1nc(=O)n2cccc(C)c2n1 do in these assays?
Anthrax LF prot: -1.4; BoNT A protease: -4.7; Bead autofluor: 21767*; BoNT F protease: -5.4; SARS 3CLpro inh: -3.6; BJeLR viability: 0.4

How did C#CCN1C(=O)C(O)(CC(=O)c2cccc(OC)c2)c2ccccc21 (stereo not given) do in these assays?
Anthrax LF prot: 0.5; BoNT A protease: 0.1; Bead autofluor: 3708; BoNT F protease: -11.3; SARS 3CLpro inh: -0.1; BJeLR viability: 0.6

How did CS(=O)(=O)NCc1ccc(C(=O)NCCOc2ccccc2)cc1 do in these assays?
Anthrax LF prot: -18.4; BoNT A protease: 16.9; Bead autofluor: 17640*; BoNT F protease: 21.1; SARS 3CLpro inh: 3.3; BJeLR viability: -6.7

Results for CCc1nc2ccc(C(=O)N3CCN(C(=O)c4ccco4)CC3)cn2c1N(CC)CCOC ?
Anthrax LF prot: -9.1; BoNT A protease: -0.5; Bead autofluor: 4325; BoNT F protease: 3.1

How did Cc1cccc(C)c1NC(=O)C1(NC(=O)C2CCCN2C(=O)OC(C)(C)C)CCCCC1 (stereo not given) do in these assays?
Anthrax LF prot: 0.1; BoNT A protease: 2.2; Bead autofluor: 21811*; BoNT F protease: 3.5; SARS 3CLpro inh: 3.9; BJeLR viability: 0.8
